Experimental findings from PubChem BioAssay (NCI) are described below.

The structures appear in SMILES notation. The panel holds about 83,000 compounds, 20% with a hit somewhere; the sample as a whole holds those more often.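 Single-concentration screen, 48 h exposure, 96-well plates. Endpoint: percent growth. Below 10 = active.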 Values without a mark were called inactive. Calls of active or inactive are those of the source.

Among the test systems are T-47D breast; BT-549 breast; MDA-MB-435 melanoma; SW-620 colon; MCF7 breast; HCT-116 colon; HCC-2998 colon; KM12 colon.
Common to all, as to experiment: NCI-60 one-dose screen, 48 h (100 = growth as untreated, 0 = no growth, -100 = all killed)
Common to all, as to settings: 10 µM unless noted

As for `C=CCC(CCCC)(C(=O)OCC)C(=O)OCC`, the growth was 107% with T-47D breast; 96.7% with BT-549 breast; 110% in the experiment with MDA-MB-435 melanoma; 114% in the experiment on SW-620 colon; 93% in the experiment on MCF7 breast; 104% with HCT-116 colon. The growth in the experiment with HCC-2998 colon was 102%; in the experiment with KM12 colon, 108%.
With `COc1ccc(C(=S)N2CCN(c3ccc(Cl)cc3)CC2)cc1`, the growth with T-47D breast is 88.1%; in the experiment with BT-549 breast, 95.4%; in the experiment with MDA-MB-435 melanoma, 120%; with SW-620 colon it was 106%; in the experiment on MCF7 breast, 94%; with HCT-116 colon, 96%. Further, the growth is 105% with HCC-2998 colon and 101% with KM12 colon.
In the case of `CCN1CCN(CC(=O)Nc2ccc(-c3cn4c(n3)sc3cc(Oc5ccnc(C(=O)NC)c5)ccc34)cc2)CC1`, the growth was 32.8% with T-47D breast; 57.2% in the experiment on BT-549 breast; 10.1% in the experiment on MDA-MB-435 melanoma; 8.44% (active) in the experiment on SW-620 colon; 80.2% in the experiment with MCF7 breast; 1.48% (active) with HCT-116 colon. For the same compound, the growth in the experiment on HCC-2998 colon is 117%; in the experiment on KM12 colon, 75.6%.
Consider `Cc1c(CN)cc(-c2ccc(Cl)cc2)n1-c1ccccc1`, for which the growth with T-47D breast is 52.5%; with BT-549 breast, 74.9%; in the experiment on MDA-MB-435 melanoma, 97.1%; with SW-620 colon, 89.4%; in the experiment on MCF7 breast it was 75.1%; in the experiment with HCT-116 colon it was 67.3%. For the same compound, the growth in the experiment with HCC-2998 colon was 107%; with KM12 colon, 99.9%.
As to `Cn1cc(-c2ccc(-c3cn(C)c4ccc(Cl)cc34)[nH]2)c2cc(Cl)ccc21`, the growth in the experiment with T-47D breast was -51.1% (active); in the experiment with BT-549 breast it was -83.7% (active); in the experiment with MDA-MB-435 melanoma, 19.5%; with SW-620 colon, -83.1% (active); in the experiment with MCF7 breast, 18.8%; in the experiment on HCT-116 colon, -85.5% (active). Further, the growth in the experiment with KM12 colon is -33.5% (active).
Take `COc1ccc(/C(C)=C(\c2ccc(Cl)cc2)c2ccc(OCCN3CCCCC3)cc2)cc1`: the growth is 48.1% in the experiment with T-47D breast; 73.1% with BT-549 breast; 58% with MDA-MB-435 melanoma; 24.5% in the experiment with SW-620 colon; 20.3% in the experiment on MCF7 breast; 31.9% with HCT-116 colon. Moreover, the growth in the experiment with HCC-2998 colon is 91.3%; in the experiment on KM12 colon it was 25.7%.
As for `COc1ccc(C[n+]2c3ccccc3n3c4ccc(N)cc4ccc32)c(OC)c1OC`, the growth was 5.52% (active) with T-47D breast; 5.31% (active) in the experiment with BT-549 breast; 53.9% with MDA-MB-435 melanoma; 82.1% in the experiment on SW-620 colon; 31.9% in the experiment on MCF7 breast; 71.9% in the experiment with HCT-116 colon. The growth with HCC-2998 colon was 67.9%; in the experiment with KM12 colon, 19.9%.
With `O=C(Nc1ccc(Cl)cc1)Oc1c(Cl)c(Cl)c(Cl)c(Cl)c1Cl`, the growth is 84.3% with T-47D breast; 92.6% with BT-549 breast; 96.5% in the experiment with MDA-MB-435 melanoma; 101% in the experiment on SW-620 colon; 86% in the experiment on MCF7 breast; 89.1% with HCT-116 colon. Besides, in the experiment with KM12 colon, the growth is 96.6%.
With `COC(=O)N1CC(Oc2ccccn2)C2CC1c1ccccc1O2` (centres undefined), the growth in the experiment on T-47D breast was 99.9%; in the experiment with BT-549 breast, 99.5%; in the experiment on MDA-MB-435 melanoma, 105%; with SW-620 colon, 102%; in the experiment on MCF7 breast, 102%; with HCT-116 colon it was 97.2%. Moreover, the values for the growth with HCC-2998 colon and in the experiment on KM12 colon were 104% and 107%, respectively.
Take `CN1CCN(Cc2ccc(NC(=O)c3cncc(C#Cc4cnc(N)c5ccc(F)cc45)c3)cc2C(F)(F)F)CC1`: the growth in the experiment on T-47D breast was 43.5%; in the experiment on BT-549 breast it was 42%; in the experiment with MDA-MB-435 melanoma, 19.3%; in the experiment with SW-620 colon, -64.4% (active); in the experiment on MCF7 breast it was 13.2%; with HCT-116 colon it was -90.9% (active). Also, in the experiment on KM12 colon, the growth is 7.82% (active).
On to `C#COc1cccc(Nc2ncnc3cc(NC(=O)[C@@H](C)Cl)ccc23)c1`, for which the growth with T-47D breast was -1.06% [6.25 µM] (active); in the experiment on BT-549 breast, 22.2% [6.25 µM]; with MDA-MB-435 melanoma, -58.4% [6.25 µM] (active); with SW-620 colon, 20.4% [6.25 µM]; in the experiment on MCF7 breast, 11.6% [6.25 µM]; in the experiment on HCT-116 colon it was 9.6% [6.25 µM] (active). The growth in the experiment on KM12 colon was 14.8% [6.25 µM].
As to `CC1=C2[C@@H](CC1)[C@]1(C)O[C@@](C3CCCCC3)(C[C@H]1OC(=O)CO)[C@H]2OC(=O)/C=C/c1ccccc1`, the growth in the experiment with T-47D breast was 46.1%; in the experiment on BT-549 breast it was -1.1% (active); in the experiment with MDA-MB-435 melanoma it was 95.9%; in the experiment with SW-620 colon, 86.5%; with MCF7 breast, 57.6%; with HCT-116 colon, 76.3%. The growth is 81.8% with HCC-2998 colon and 79.6% in the experiment with KM12 colon.
On to `O=C1/C=C/[C@@H](O)[C@@H]2C[C@@H](O)C[C@H]2/C=C/CCC[C@H](CCO)O1`, for which the growth was -17.8% (active) in the experiment with T-47D breast; 8.06% (active) in the experiment with BT-549 breast; 9.98% (active) with MDA-MB-435 melanoma; -46% (active) in the experiment with SW-620 colon; -17.1% (active) in the experiment on MCF7 breast; -62.5% (active) in the experiment with HCT-116 colon. In addition, the growth in the experiment with HCC-2998 colon was 1.71% (active); in the experiment with KM12 colon it was -54.3% (active).
For `COc1cc2c(c(OC)c1OC)C(=O)CC(c1cccc(NC(=O)c3ccc(C#N)cc3)c1)O2` (centres undefined), the growth was 8.42% (active) in the experiment on T-47D breast; 43.7% with BT-549 breast; 74% in the experiment on MDA-MB-435 melanoma; 95.9% with SW-620 colon; 65.6% with MCF7 breast; 62% in the experiment with HCT-116 colon. Moreover, the growth with HCC-2998 colon is 101%; with KM12 colon it was 70.9%.
For the compound `COc1cccc(/C=N/NC(=O)c2ccccc2N2CCCC2)c1O`, the growth was 24.7% in the experiment on T-47D breast; 17.8% in the experiment with BT-549 breast; 85.5% with MDA-MB-435 melanoma; 45.3% in the experiment with SW-620 colon; 5.29% (active) in the experiment with MCF7 breast; 4.81% (active) in the experiment with HCT-116 colon. Besides, the values for the growth with HCC-2998 colon and with KM12 colon were 51.8% and 46.5%, respectively.
As to `CCN(CC)CCN1C(=O)c2c(c(C)c3c(oc4ccc(O)cc43)c2C)C1=O`, the growth with T-47D breast was 0.129% (active); with BT-549 breast, 105%; with MDA-MB-435 melanoma, 76.9%; in the experiment with SW-620 colon, 2.51% (active); in the experiment with MCF7 breast, 4.29% (active); with HCT-116 colon, -62.6% (active). Besides, the growth with HCC-2998 colon was 23.5%; in the experiment with KM12 colon, 32.3%.
